Measured values published in PubChem BioAssay (Tox21).
Records with an inconclusive call do not appear. The source made the active and inactive calls. Unless noted, calls come from the whole dose curve; as a rule, active = well fitted curve in the direction sought with a large enough effect in the repeat runs; inconclusive = weak or mixed curves; inactive = no such curve, though single readings can be large; an effect the other way counts as inactive or inconclusive.

Legend:
[1] = qHTS assay to identify small molecule antagonists of the estrogen receptor alpha (ER-alpha) signaling pathway using the BG1 cell line in the presence of 0.1 nM 17-beta-estradiol - cell viability counter screen (AID 1259241); note: nearly all actives have a fitted effect of over 40% in size
In short: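 Cells were plated and left 24 hr, compounds in DMSO were pinned in, 17beta-estradiol was added to 0.1 nM final, and after 22 hr CellTiter-Fluor reagent was added for 30 min before fluorescence was read.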

[2] = qHTS assay to identify small molecule antagonists of the androgen receptor (AR) signaling pathway using the MDA cell line in the presence of 0.5 nM R1881 - cell viability counter screen (AID 1259242); note: nearly all actives have a fitted effect of over 45% in size
In short: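 Fluorescence from CellTiter-Fluor, which reports protease activity of live cells, was read 30 min after reagent addition to MDA-kb2 cells that had been incubated 16 hr with compound and 0.5 nM R1881.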

[3] = molecular target: Androgen receptor (Homo sapiens) (UniProt P10275); assay: qHTS assay to identify small molecule antagonists of the androgen receptor (AR) signaling pathway using the MDA cell line in the presence of 0.5 nM R1881 (AID 1259243); note: nearly all actives have a fitted effect of over 50% in size
In short: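 Inhibition of R1881 (0.5 nM final) induced reporter signal was measured in human MDA-kb2 cells; note the MMTV promoter also responds to GR. Exposure lasted 16 hr at 37C.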

[4] = molecular target: Estrogen receptor (Homo sapiens) (UniProt P03372); assay: qHTS assay to identify small molecule antagonists of the estrogen receptor alpha (ER-alpha) signaling pathway using the BG1 cell line in the presence of 0.1 nM 17-beta-estradiol (AID 1259244); note: nearly all actives have a fitted effect of over 50% in size
In short: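 Quantitative high-throughput screen in VM7Luc4E2 cells: compound plus 0.1 nM E2 (final), 22 h, 37C, 5% CO2; ONE-Glo added, 30 min room temperature, luminescence measured.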

[5] = qHTS assay to identify small molecule HDAC inhibitors (AID 1259364); note: top concentration of the series differs between compounds; nearly all actives have a fitted effect of over 45% in size
In short: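 Endogenous HDAC class I/II activity was measured in wild-type HCT-116 cells by HDAC-Glo luminescence after 2 h compound treatment.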

[6] = qHTS assay to identify small molecule HDAC inhibitors - cell viability counter screen (AID 1259365); note: series mostly up to about 92 µM; nearly all actives have a fitted effect of over 50% in size
In short: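 Counter screen in wild-type HCT-116 cells: compounds dissolved in DMSO are pin-transferred onto overnight-plated cells and left 2hr at 37C. ATP-based CellTiter-Glo luminescence then measures viable cells.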

[7] = qHTS assay to identify small molecule agonists of the sonic hedgehog signaling (Shh) pathway - cell viability counter screen (AID 1259366); note: nearly all actives have a fitted effect of over 50% in size
In short: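 Cells are plated at 2,000 per well and left 4hr at 37C, 5% CO2 before compound addition. After 23hr of treatment, CellTiter-Fluor reagent is added for 1hr at 37C and fluorescence is measured.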

[8] = qHTS assay to identify small molecule antagonists of the sonic hedgehog signaling (Shh) pathway - cell viability counter screen (AID 1259367); note: nearly all actives have a fitted effect of over 55% in size
In short: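 Using CellTiter-Fluor, viability of Gli1-Luc reporter 3T3 cells is read by fluorescence in the wells used for the Shh luciferase assay. Treatment lasts 23 hr with conditioned medium, then reagent 1 hr at 37C.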

[9] = qHTS assay to identify small molecule antagonists of the sonic hedgehog signaling (Shh) pathway (AID 1259369; calls by dose curve; note: nearly all actives have a fitted effect of over 45% in size)
In short: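 Screening used 3T3Gli1-Luc cells at 2,000 per well, compounds delivered in DMSO, and conditioned medium as agonist stimulus; plates incubated 24hr at 37 C and 5% CO2 before a 30min luciferase step.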

[10] = molecular target: Estrogen receptor beta (Homo sapiens) (UniProt Q92731); assay: qHTS assay to identify small molecule agonists of the estrogen receptor beta (ER-beta) signaling pathway (AID 1259377; active = well fitted activation curve with a large enough effect in the signal ratio in the repeat runs, not every such curve was filed as active; the % refers to the signal ratio)
In short: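 Agonist mode cell assay in GripTite HEK293T cells expressing an ER-beta fusion that drives beta-lactamase from an Upstream Activator Sequence; 16 hr compound exposure at 37C, then 2 h LiveBLAzer B/G FRET substrate at room temperature, fluorescence read-out.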

[11] = molecular target: Estrogen receptor beta (Homo sapiens) (UniProt Q92731); assay: qHTS assay to identify small molecule antagonists of the estrogen receptor beta (ER-beta) signaling pathway (AID 1259378; active = well fitted inhibition curve with a large enough effect in the signal ratio in the repeat runs, not every such curve was filed as active; the % refers to the signal ratio)
In short: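 Antagonist mode: compounds added to beta-lactamase reporter HEK293T ER-beta-UAS cells stimulated with E2 (1nM final), 16 hr at 37C. LiveBLAzer B/G FRET substrate, 2 hours room temperature, fluorescence read-out.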

[12] = qHTS assay to identify small molecule agonists of the androgen receptor (AR) signaling pathway in the presence of an antagonist - cell viability counter screen (AID 1259379);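 note: MDA-kb2 human breast cancer cells carrying an MMTV luciferase reporter; series mostly up to about 92 µM; nearly all actives have a fitted effect of over 25% in size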
In short: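 In MDA-kb2 cells (human breast carcinoma, MMTV-luciferase), compounds at 15 concentrations plus 3.0uM nilutamide; 16 hr, 37C, 0% CO2; CellTiter-Fluor fluorescence read for viability.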

[13] = qHTS assay to identify small molecule agonists of the estrogen receptor beta (ER-beta) signaling pathway - cell viability counter screen (AID 1259380); note: nearly all actives have a fitted effect of over 30% in size; note: potency is the fitted concentration of half-maximal effect
In short: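 Viability of ER-beta-UAS-bla HEK293T cells was determined by CellTiter-Glo luminescence following 16 hr treatment with test compounds at 37C.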

[14] = molecular target: Androgen receptor (Homo sapiens) (UniProt P10275); assay: qHTS assay to identify small molecule agonists of the androgen receptor (AR) signaling pathway in the presence of an antagonist (AID 1259381; calls by dose curve; note: nearly all actives have a fitted effect of over 15% in size)
In short: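 Here, 15-concentration compound series were pin-transferred onto MDA-kb2 MMTV-luciferase cells already dosed with nilutamide (3.0uM final). After 16hr at 37C, ONE-Glo was added and luminescence read 30min later at room temperature.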

[15] = qHTS assay to identify small molecule antagonists of the estrogen receptor beta (ER-beta) signaling pathway - cell viability counter screen (AID 1259382);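 note: HEK293T cells carrying ER-beta-UAS-bla reporter stimulated with estradiol; series mostly up to about 92 µM; nearly all actives have a fitted effect of over 55% in size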
In short: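 Tox21 10K library tested in qHTS format on ER-beta-bla HEK293T cells stimulated with 1nM E2; 16 hr treatment at 37C. Same-well CellTiter-Glo luminescence served as the cell viability measure.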

[16] = molecular target: Estrogen receptor (Homo sapiens) (UniProt P03372); assay: qHTS assay to identify small molecule agonists of the estrogen receptor alpha (ER-alpha) signaling pathway in the presence of an antagonist (AID 1259383; calls by dose curve; note: top concentration of the series differs between compounds; nearly all actives have a fitted effect of over 15% in size)
In short: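 In VM7Luc4E2 cells, 4,000 per well, compounds at 15 concentrations were co-incubated 22hr at 37C with 10.0nM final ICI-182,780. Luminescence from the stably transfected 4×ERE-luciferase reporter was recorded 30min after ONE-Glo addition.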

[17] = qHTS assay to identify small molecule agonists of the sonic hedgehog signaling (Shh) pathway (AID 1259368; calls by dose curve;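 note: NIH/3T3-derived 3T3Gli1-Luc cells carrying a stable Gli1-driven firefly luciferase reporter; series mostly up to about 92 µM; nearly all actives have a fitted effect of over 15% in size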)
In short: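 Luminescent signal was taken as a measure of Gli1-controlled luciferase expression in stably transfected NIH/3T3-derived cells that had been treated for 24 hr with compounds delivered in DMSO.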

[18] = qHTS assay to identify small molecule agonists or antagonists of the thyroid stimulating hormone receptor (TSHR) signaling pathway - wild type cell line counter screen (AID 1259384; calls by dose curve)
In short: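 Counter screen in untransfected Hek293: compounds (15-point titration, triplicate) plus phosphodiesterase inhibitor Ro20-1724 added after 18 h plating; 30 min RT. Intracellular cAMP via competitive d2/cryptate immunoassay, 1 h incubation.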

[19] = molecular target: Thyrotropin receptor (Homo sapiens) (UniProt P16473); assay: qHTS assay to identify small molecule antagonists of the thyroid stimulating hormone receptor (TSHR) signaling pathway (AID 1259385; calls by dose curve; note: nearly all actives have a fitted effect of over 20% in size)
In short: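 Antagonist mode: compound-treated TSHR-expressing HEK293 cells were stimulated with 1.5 ng/mL TSH (final) in presence of Ro20-1724 for 30 min at RT. HTRF cAMP detection after 1 h; each compound tested at 15 concentrations, triplicate.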

[20] = qHTS assay to identify small molecule phospholipidosis (PLD) inducers (AID 1259344; active = well fitted curve in the direction sought with a large enough effect; an effect the other way counts as inactive or inconclusive)
In short: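 Fluorescent phospholipid staining (LipidTOX Red) measured by automated microscopy in fixed HepG2 cells after 24 h treatment; nuclei counterstained with Hoechst 33342; amiodarone as reference inducer.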
% is set by controls: 0 for no effect and ±100 for the full control effect.

Thyrotropin receptor (Homo sapiens), sequence (P16473 whole entry, looked up): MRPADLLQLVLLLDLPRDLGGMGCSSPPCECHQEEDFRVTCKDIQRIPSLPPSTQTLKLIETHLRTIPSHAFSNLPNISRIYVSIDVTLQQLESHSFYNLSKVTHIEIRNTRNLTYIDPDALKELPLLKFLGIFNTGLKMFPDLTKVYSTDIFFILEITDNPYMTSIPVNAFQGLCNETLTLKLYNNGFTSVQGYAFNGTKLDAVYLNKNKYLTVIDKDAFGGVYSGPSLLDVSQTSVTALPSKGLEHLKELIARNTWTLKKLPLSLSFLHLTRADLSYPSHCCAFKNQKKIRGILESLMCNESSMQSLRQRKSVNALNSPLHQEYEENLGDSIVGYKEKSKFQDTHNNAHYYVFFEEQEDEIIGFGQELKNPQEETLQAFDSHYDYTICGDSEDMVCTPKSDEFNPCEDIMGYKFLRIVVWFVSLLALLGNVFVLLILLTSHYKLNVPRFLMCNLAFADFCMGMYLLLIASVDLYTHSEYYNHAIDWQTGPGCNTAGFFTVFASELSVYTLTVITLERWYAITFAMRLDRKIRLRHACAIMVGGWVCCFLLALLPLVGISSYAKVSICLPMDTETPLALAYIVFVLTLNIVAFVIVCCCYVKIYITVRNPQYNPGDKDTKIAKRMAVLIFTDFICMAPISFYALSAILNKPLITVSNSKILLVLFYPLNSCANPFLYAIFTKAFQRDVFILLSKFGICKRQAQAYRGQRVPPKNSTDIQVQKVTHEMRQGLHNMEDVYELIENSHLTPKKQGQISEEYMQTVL
Androgen receptor (Homo sapiens), sequence (P10275 whole entry, looked up): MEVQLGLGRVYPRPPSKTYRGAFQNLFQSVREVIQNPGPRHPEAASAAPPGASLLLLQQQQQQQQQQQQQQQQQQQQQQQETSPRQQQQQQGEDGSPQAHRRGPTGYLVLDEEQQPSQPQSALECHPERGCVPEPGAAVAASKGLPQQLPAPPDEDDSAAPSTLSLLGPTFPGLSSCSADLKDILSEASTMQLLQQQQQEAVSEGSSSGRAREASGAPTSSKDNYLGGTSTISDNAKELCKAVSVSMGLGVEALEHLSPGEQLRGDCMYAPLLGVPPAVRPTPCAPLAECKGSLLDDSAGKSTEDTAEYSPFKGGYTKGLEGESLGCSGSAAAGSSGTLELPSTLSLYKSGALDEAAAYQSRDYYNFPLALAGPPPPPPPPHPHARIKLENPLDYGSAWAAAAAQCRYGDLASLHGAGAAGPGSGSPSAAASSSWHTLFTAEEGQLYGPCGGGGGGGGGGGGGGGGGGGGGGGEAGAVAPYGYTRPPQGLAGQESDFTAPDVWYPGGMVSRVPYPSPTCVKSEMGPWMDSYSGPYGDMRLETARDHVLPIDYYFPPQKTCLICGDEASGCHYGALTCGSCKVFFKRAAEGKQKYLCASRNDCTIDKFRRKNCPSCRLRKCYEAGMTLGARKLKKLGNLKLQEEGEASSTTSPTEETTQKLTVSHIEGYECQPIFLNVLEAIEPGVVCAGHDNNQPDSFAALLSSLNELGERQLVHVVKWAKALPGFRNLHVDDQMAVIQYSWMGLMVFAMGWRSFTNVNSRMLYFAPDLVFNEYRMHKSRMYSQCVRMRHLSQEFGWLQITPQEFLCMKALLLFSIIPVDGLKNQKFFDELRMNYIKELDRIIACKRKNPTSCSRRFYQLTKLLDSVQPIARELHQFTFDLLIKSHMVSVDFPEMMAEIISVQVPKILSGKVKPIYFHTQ
Estrogen receptor (Homo sapiens), sequence (P03372 whole entry, looked up): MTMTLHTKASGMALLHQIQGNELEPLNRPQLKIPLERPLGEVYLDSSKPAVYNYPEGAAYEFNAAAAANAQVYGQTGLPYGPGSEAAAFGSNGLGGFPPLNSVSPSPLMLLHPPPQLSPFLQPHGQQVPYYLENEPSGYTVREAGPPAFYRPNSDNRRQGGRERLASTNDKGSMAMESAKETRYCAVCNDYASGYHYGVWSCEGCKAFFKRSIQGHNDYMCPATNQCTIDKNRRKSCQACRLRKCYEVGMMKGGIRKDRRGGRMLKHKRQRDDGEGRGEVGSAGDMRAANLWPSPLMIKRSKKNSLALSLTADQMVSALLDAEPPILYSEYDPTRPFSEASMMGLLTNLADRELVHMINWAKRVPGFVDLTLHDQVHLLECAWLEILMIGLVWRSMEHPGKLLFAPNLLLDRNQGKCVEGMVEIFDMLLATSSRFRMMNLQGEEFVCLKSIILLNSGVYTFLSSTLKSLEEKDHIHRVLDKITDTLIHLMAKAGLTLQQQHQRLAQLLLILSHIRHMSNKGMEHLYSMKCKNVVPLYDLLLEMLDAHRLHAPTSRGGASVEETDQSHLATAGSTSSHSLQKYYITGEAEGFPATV
Estrogen receptor beta (Homo sapiens), sequence (Q92731 whole entry, looked up, the tested form may be a part): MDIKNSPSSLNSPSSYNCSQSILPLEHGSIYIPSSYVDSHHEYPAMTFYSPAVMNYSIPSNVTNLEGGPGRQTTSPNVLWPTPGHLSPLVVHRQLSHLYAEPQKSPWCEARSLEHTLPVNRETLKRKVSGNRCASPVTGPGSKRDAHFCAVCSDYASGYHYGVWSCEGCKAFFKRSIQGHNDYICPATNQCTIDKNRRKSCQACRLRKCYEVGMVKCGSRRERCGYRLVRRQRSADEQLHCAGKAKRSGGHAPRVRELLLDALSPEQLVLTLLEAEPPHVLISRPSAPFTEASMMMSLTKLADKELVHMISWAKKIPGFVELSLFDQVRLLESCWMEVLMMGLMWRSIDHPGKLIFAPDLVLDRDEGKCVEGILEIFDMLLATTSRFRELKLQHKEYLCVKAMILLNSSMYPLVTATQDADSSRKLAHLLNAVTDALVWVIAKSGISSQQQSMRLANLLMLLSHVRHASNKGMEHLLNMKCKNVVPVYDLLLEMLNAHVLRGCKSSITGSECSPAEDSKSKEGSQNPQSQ

N#CC(Cl)(Cl)Cl
inactive: outcome [1] | outcome [2] | Potency [3] | Potency [4] | Potency [5] | outcome [6] | Potency [7] | Potency [8] | Potency [9] | outcome [10] | Potency [11] | Potency [12] | Potency [13] | Potency [14] | Potency [15] | Potency [16]

CC(Oc1ccc(Oc2ncc(C(F)(F)F)cc2Cl)cc1)C(=O)O (centres undefined)
active: Potency [13] 17.2 µM
inactive: outcome [1] | outcome [2] | Potency [3] | Potency [4] | Potency [5] | outcome [6] | Potency [7] | Potency [8] | outcome [17] | Potency [12] | Potency [14] | Potency [16] | Potency [18] | Potency [19]

COc1ncc(F)c2nc(S(=O)(=O)Nc3c(F)cccc3F)nn12
inactive: outcome [1] | outcome [2] | Potency [3] | Potency [4] | Potency [5] | outcome [6] | Potency [7] | Potency [8] | outcome [17] | Potency [9] | outcome [10] | Potency [11] | Potency [12] | Potency [13] | Potency [14] | Potency [15] | Potency [16] | Potency [18] | Potency [19]

CCN(Cc1ccc(Cl)nc1)/C(=C/[N+](=O)[O-])NC
inactive: outcome [1] | outcome [2] | Potency [4] | outcome [20] | Potency [5] | outcome [6] | Potency [7] | Potency [8] | outcome [17] | Potency [9] | outcome [10] | Potency [11] | Potency [12] | Potency [13] | Potency [15] | Potency [16] | Potency [18] | Potency [19]

CC1=C(C(=O)O)N2C(=O)[C@@H](N)[C@H]2SC1
inactive: activity change, negative = cytotoxicity [1] 0.956% [at 19 µM] | viability change, negative = cytotoxic [2] 2.31% [at 19 µM] | activity, negative = inhibition [3] 15.5% [at 19 µM] | activity change, negative = inhibition [4] 0.965% [at 19 µM] | activity change, negative = inhibition [5] 5.61% [at 19 µM] | activity change, negative = cytotoxicity [6] 3.22% [at 19 µM] | viability change, negative = cytotoxic [7] -3.69% [at 19 µM] | viability change, negative = cytotoxic [8] 2.83% [at 19 µM] | activity change [17] 0.0682% [at 18.9 µM] | activity change, negative = inhibition [9] -0.41% [at 19 µM] | activation [10] 1.69% [at 19 µM] | activity, negative = inhibition [11] 20.1% [at 19 µM] | activity change, negative = cytotoxicity [12] -2.71% [at 19 µM] | activity change, negative = cytotoxicity [13] 7.09% [at 19 µM] | activation [14] -0.0648% [at 19 µM] | activity change, negative = cytotoxicity [15] 15.3% [at 19 µM] | cAMP activity change [18] 2.64% [at 18.9 µM, stronger effect = higher value]

O=C(Nc1ccccc1)c1ccccc1I
inactive: outcome [1] | outcome [2] | Potency [3] | Potency [4] | outcome [6] | Potency [7] | outcome [10] | Potency [12] | Potency [14] | Potency [15] | Potency [18]

COP(N)(=S)Oc1ccccc1C(=O)OC(C)C (centres undefined)
inactive: outcome [1] | outcome [2] | Potency [3] | Potency [4] | Potency [5] | outcome [6] | Potency [7] | Potency [8] | outcome [17] | Potency [9] | Potency [12] | Potency [13] | Potency [14] | Potency [15] | Potency [18] | Potency [19]

CCN(CC)C(C)C(=O)c1ccccc1 (centres undefined)
inactive: outcome [1] | outcome [2] | Potency [3] | Potency [4] | outcome [20] | Potency [5] | outcome [6] | Potency [7] | Potency [8] | outcome [17] | Potency [12] | Potency [14] | Potency [15] | Potency [18] | Potency [19]

CCC(=O)C(CCN(C)C)(c1ccccc1)c1ccccc1
inactive: outcome [1] | outcome [2] | Potency [3] | Potency [4] | Potency [5] | outcome [6] | Potency [8] | outcome [17] | Potency [12] | Potency [13] | Potency [14] | Potency [15]
